From the supplement of paper PMC6555819

Each sequence was assayed on VDR:RXRa (NR concentration 270 nM, RXRa partner concentration 90 nM) (assay: PBM binding z-score (relative to random genomic background probes); higher = stronger binding; sequences stand for … in GC…GCGATTGACAGCGTAGAATGAAGG).
Protocol: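 Protein-binding microarray (Agilent 4x180K custom design, double-stranded 60-nt probes: 5' GC cap, 34-nt variable region, 24-nt constant primer region; full probe sequence given). Purified or IVT nuclear receptor:RXRα heterodimers (3:1 NR:RXRα, mostly 270:90 nM) or homodimers were incubated for 1 h in PBS with 2% milk and no ligand, then detected with Alexa488 antibodies. Fluorescence from o1-orientation probes (~5 replicates averaged) was converted to z-scores against 500 random hg19 background probes. Variable regions are seed direct-repeat (DR0–DR5) sites, all their single-nucleotide variants and half-site ablations.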

Sequence | PBM binding z-score
CCTACTGGGCCACGGTCATTGATCAGTCAAAGCA | -0.388
CCTACTGGGCCAAAAAGGTCATTGGTGCCGATAA | 5.2
TTACGAAGGTGAAGGTCGTTGATCCCTCTGTAGA | 1.39
CCTACTTGGCCAAAAAGGTCATTGATGCCGATAA | 4.82
ACTAGCAGGCCAAGTTTGCGTCACTCAAACAAAG | -0.321
GCTAGCGGGCCATTTGGGTCACTCAATGACGGGC | 0.753
CAAACTAGGTCACAGAGGTCAAAATCCGTGCGTA | 7.91
CAGCCTAGGTCAGGGCCACTATAGGAGGAACGTT | 0.305
TCTAGCAGGCCAGAGGGCCACTCAAGAGGTACGG | -0.505
CTACCAAGGTGAACAAGGTCGTTTATTACTATTC | 6.54
CCTTACGGGTCACTGACAGGTTATACCATTTGGA | 3.9
CCTTACGGGTCAATCCAGGTTATAGCATCGGAGT | 4.64
ATATGTAGGTTAAGGGACATTCAGGTTGGTTCGC | 1.07
CCTGTTAGGTCAATGGTCAGCTAAAGCAGCTCGC | 1.54
GCTGCTAGGTCAAATGATGGTCAGCTAAAGCTCG | 1.96
CCTCGGAGGACAACAGGAGGTCACAGCTGCCAGA | 3.53
GGAACGAGCGCAAGTTGATAGCAGAGTTTGATGG | -0.693
ATATGTAGGTGATCGGGTCATTCAGTTTGCGCAT | 4.74
CCTTACGGGTCACTCCAGCTTATAGCATCGGAGT | 2.73
CCGAGTAGGTTCTGGGGCATTCAGGCAACGGTGA | -0.552

Sequence | PBM binding z-score
GGTATTAGTTGAAAGGGCAACCGAATGATTCTCG | 1.16
AGTCAAAGTTCAGGAGGAGGTAACGTAAAGCACG | 2.89
CGTCAAGGTTCAAGGTAACGTAACAGAAAGCAGC | 3.05
CCTAGTTGGTCAAGGTCACAAACGCTATAGGTAC | 3.73
TGAGTGAGGTTAAAGATCAGGGAACGTGGCGTCG | 1.66
GTACCAAGGGGAATAGGTCGTTGATGAGTAGGCG | 0.104
AATACAGGGTCATCGTAGGCGAGAGTACGCACAG | 5.01
GCTATTAGTTGAAGGGGCAACCGAATGATTCTCG | -0.246
CCGACTGGGGCAGAAATGTTACCATACCATCCGG | -0.557
CCGAGTAGGTTATGGGGCATTCAAGCAACGGTGA | -0.183
ATCTCTAGGTAAAAGTTCGGTGAATCCCGAGGAT | 0.449
GCCAGCAGGCCATTTGGGTCACTCAATGACGGGC | 0.978
CCTACTGGGCCAAGGGCATTGATCAGTCAAAGCA | -0.469
ATCTCTAGGTAAAGATAGTTCAATGAATGCAAAT | 1.61
GCTAGCAGGCCATTTGGGTGACTCAATGACGGGC | -0.749
TTACCAAGGTGAATGGTCGTTGATGCACGCCTTG | -0.0229
CCGACTGGGACAAGGTTACCATAACGCACAGCCA | 0.2
AATACAGGGTCTTCGTAGGCCAGAGTACGCACAG | 0.0684
TCTCGGGGGACACGAAAGGTCAGAGCTCGACATC | 4.39
CGAACGAGGGCATGTGTTGATAGCAAATGCCGAT | 0.931
